# Assay results from PubChem BioAssay (NCI).
# Several values for one entry are separate records, joined by “and”; a condition that tells them apart may be missing. Equal values may be shown once. About 79,000 compounds went through this panel and 15% of them were active in at least one assay; those are over-represented in the sample as a whole. Values without a mark were called inactive. Activity calls are given as the source filed them. No stated cut-off is given here; in the data, active means growth inhibition above about 70%; inactive means the rest.
# Tests used:
# [1] = NCI Yeast Anticancer Drug Screen. Data for the rad50 strain (AID 155);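 further: 0% = growth of vehicle-only cultures of the same strain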; settings: S. cerevisiae rad50 strain growth inhibition; at 50.0 µM; hits give high values
# Procedure, shortened: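 Inhibition values express reduced yeast growth in compound-treated cultures relative to vehicle-treated controls.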
# [2] = NCI Yeast Anticancer Drug Screen. Data for the mec2-1 strain (AID 157); settings: S. cerevisiae mec2-1 strain, at 50.0 µM, hits give high values
# Procedure, shortened: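 Test agents were screened against the mec2-1 yeast strain, with defined DNA repair or cell cycle alteration. Growth was scored as inhibition against vehicle-only controls.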
# [3] = NCI Yeast Anticancer Drug Screen. Data for the sgs1 mgt1 strain (AID 161);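 further: 0% = growth of cultures given vehicle only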; settings: S. cerevisiae sgs1 mgt1 strain, at 50.0 µM, hits give high values
# Procedure, shortened: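 Mutant yeast exposed to compound; growth scored against vehicle-only wells.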
# [4] = NCI Yeast Anticancer Drug Screen. Data for the bub3 strain (AID 167); settings: S. cerevisiae bub3 mutant strain, at 50.0 µM, hits give high values
# Procedure, shortened: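 Steps: expose the mutant yeast strain to compound; grow alongside vehicle-treated cultures; measure growth; express inhibition against the vehicle cultures.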
# [5] = NCI Yeast Anticancer Drug Screen. Data for the mlh1 rad18 strain (AID 175); settings: S. cerevisiae mlh1 rad18 strain growth inhibition; at 50.0 µM; hits give high values
# Procedure, shortened: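 In this whole-cell yeast screen, a strain with altered DNA damage repair is challenged with compound, and its growth is measured against matched vehicle-treated controls.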
# [6] = NCI Yeast Anticancer Drug Screen. Data for the cln2 rad14 strain (AID 165);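 further: 0% = growth equal to vehicle treated cultures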; settings: S. cerevisiae cln2 rad14 strain, at 50.0 µM, hits give high values
# Procedure, shortened: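 Growth of compound-exposed yeast (cln2 rad14 genotype) measured and expressed as inhibition relative to vehicle.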
SMILES,growth inhibition [1],growth inhibition [2],growth inhibition [3],growth inhibition [4],growth inhibition [5],growth inhibition [6]
O=C1C2CCN(CC2)C1Cc1ccccc1 (stereo not drawn),-10.2% and -4.55%,1.95% and 2.95%,-8.7% and 4.4%,-18.3% and -2.8%,-15.4% and 2.95%,–
O=P1(O)NP(=O)(O)NP(=O)(O)NP(=O)(O)N1,-9.45%,2.9%,-9.8%,–,-3.95%,-5.45%
O=P(Cc1ccccc1)(Oc1ccccc1)Oc1ccccc1,89.8% (active),56.5%,–,40.1%,74.8% (active),24.8%
COc1ccc(-c2c[se]c(=S)s2)cc1,24.1%,10.8%,–,4.2%,11.3%,-33.5%
CC1(C)SC2C(NC(=O)Cc3ccccc3)C(=O)N2C1C(=O)O (stereo not drawn),1.45%,-16.6%,-22.4%,–,-9.6%,-97.3%
CCC[CH2][Sn]1([CH2]CCC)[O]C(=O)CN=C(C)c2ccccc2[O]1,0.1%,9.85%,4%,–,3.45%,45.5%
CC[P+](C#Cc1ccccc1)(c1ccccc1)c1ccccc1,85.8% (active),88.9% (active),89% (active),87.4% (active),87.5% (active),–
CSCC(NP1(=O)SC(NN=C2CCCCC2)=NC1(C)C)C(=O)O (stereo not drawn),12.2%,3.95%,2%,–,18.6%,-5.5%
c1ccc(C[n+]2ccc(-c3ccccc3)cc2)cc1,-5.75%,5.5%,-0.35%,-7.15%,-19.5%,-7.25%
CN(C)CCSC(c1ccccc1)c1ccc(Br)cc1 (stereo not drawn),32.5%,20.1%,52.4%,34.4%,62.2%,–
CCCCCCCCCCCCCCCCOc1ccc(S(=O)(=O)F)cc1C(=O)Nc1ccc(S(=O)(=O)Nc2cccc3ccccc23)cc1,3.3%,1.9%,-2.75%,–,5.35%,-3.05%
O=C(O)C(F)(F)C(F)(Cl)C(F)(F)C(F)(Cl)C(F)(F)C(F)(Cl)C(F)(F)Cl (stereo not drawn) (tested in a mixture with another compound),8.45% and 43.4%,28.8% and 18.4%,37.4% and 41.1%,–,35.5% and 30.5%,9.7% and 27.6%
CCCCN1COC2CCCCC21 (stereo not drawn),20.6%,-13.2%,-43.2%,–,-32.9%,–
N.N.N.N.N.O=C([O-])CCl.[Co+3].[O-][Cl+3]([O-])([O-])[O-],-21.4%,-7.45%,-33.5%,–,-31.4%,-0.1%
O=S(O)(O)=S.[Co+3].[NH-]CC[NH-].[NH-]CC[NH-].[NH2-].[NH2-],-8.05%,-6.85%,2%,14.8%,7.05%,–
CN(C)c1ccc(N=Nc2cccc(C(=O)[O-])c2)cc1.CN(C)c1ccc(N=Nc2cccc(C(=O)[O-])c2)cc1.NC1CCCCC1N.[Pt+4],-13.4%,-4.05%,-18.4%,-28.1%,36.5%,–
COc1cccc(/C=N/[N-]C(=O)c2ccncc2)c1[O-].[Ni+2].[OH3+],-14.6%,-4.05%,-12.1%,-12.2%,-14.2%,18.1%
C[n+]1cccc(C2CCC[N+]2(C)C)c1 (stereo not drawn),4.4%,7.85%,8.15%,–,-4.6%,-10.9%
CCCCCCCCCCCCCCCCCCC[As](=O)(O)CCCCCCCCCCCCCCCCCCC,46.2%,19.2%,–,13.4%,30.4%,-2.2%
CC(=O)O.CC(=O)O.CC(=O)O.CC(=O)O.[Cu].[Cu],36.9%,20.2%,56.5%,26.9%,40.8%,-53.6%
O=P(O)(O)C(O)c1ccncc1 (stereo not drawn),-28%,-14.9%,-15.8%,-22.6%,-21.9%,-23.1%
CC(C)CCN(CCC(C)C)CC(O)c1ccc(Br)cc1 (stereo not drawn),5.1%,-13.1%,–,-15.6%,0.35%,-47.5%
Cn1c(O)c(C(=O)NC2CCCCC2)c(=O)n(C)c1=S,-6.1%,12.2%,18.9%,–,13.1%,27.6%
